# Data from PubChem BioAssay (NCATS).
# “And” between values parts separate entries of the source, which are not always exact repeats. Equal entries are not always repeated. A number with no mark means an inactive call. Records with an inconclusive call do not appear. Where a call stands in place of a potency, no number is given. The source made the active and inactive calls. Unless noted, calls follow the shape of the dose curve; as a rule, active = well fitted curve in the direction sought with a large enough effect; inconclusive = small, poorly fitted or top-dose-only effect, or another doubt; inactive = no such curve, though single readings can be large; an effect the other way counts as inactive or inconclusive.
# Legend:
# [1] = molecular target: Cytochrome P450 1A2 (Homo sapiens) (UniProt P05177); assay: p450-cyp1a2 (AID 410; calls by dose curve; also: potency is read from the fitted curve at half-maximal effect)
# Sequence of Cytochrome P450 1A2 (Homo sapiens) (P05177 whole entry, looked up): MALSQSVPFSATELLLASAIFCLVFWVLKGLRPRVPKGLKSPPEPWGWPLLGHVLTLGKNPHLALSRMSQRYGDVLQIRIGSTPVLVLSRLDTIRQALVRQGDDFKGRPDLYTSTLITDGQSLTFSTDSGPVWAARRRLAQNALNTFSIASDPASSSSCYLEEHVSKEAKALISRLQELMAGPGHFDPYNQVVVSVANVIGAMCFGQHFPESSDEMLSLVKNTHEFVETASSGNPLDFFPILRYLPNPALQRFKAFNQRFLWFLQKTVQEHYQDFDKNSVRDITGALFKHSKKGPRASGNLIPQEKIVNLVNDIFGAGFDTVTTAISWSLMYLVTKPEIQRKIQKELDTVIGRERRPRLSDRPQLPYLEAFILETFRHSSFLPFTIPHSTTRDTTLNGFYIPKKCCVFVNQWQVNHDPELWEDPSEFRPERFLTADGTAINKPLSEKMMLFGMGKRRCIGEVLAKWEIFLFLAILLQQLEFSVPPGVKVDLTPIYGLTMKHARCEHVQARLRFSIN
# In short: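 20nM CYP1A2 with 100uM Luciferin-ME (at Km) in 100mM KPO4; compound preincubated 10 min, NADPH regeneration added, 60 min at room temperature. Luciferin quantified by luminescence after detection reagent; normalized to 57 uM furafylline.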
# [2] = NFAT Signaling Pathway (AID 444; active = well fitted curve in either direction with a large enough effect, not every such curve was filed as active;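 also: carbachol stimulus at about its EC50 of 1 µM final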); conditions: Jurkat NFAT-bla M1, carbachol, beta-lactamase ratio, 5 h; at 38 µM (top of the series)
# In short: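 Jurkat cells with NFAT-driven β-lactamase reporter and co-expressed M1 receptor, stimulated with carbachol (final 1 uM, ~EC50), compound titration, 5 h at 37 °C. CCF4 loaded 1 h at RT; 460/530 nm ratio gave %activity and AC50.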
# [3] = molecular target: Glucocorticoid receptor (Homo sapiens) (UniProt P04150); assay: GR-GFP Redistribution (AID 450;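 active = compounds whose dose series gives a full or clear partial fitted curve of increased nuclear translocation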; also: potency is read from the fitted curve at half-maximal effect); conditions: U2OS GR-GFP nuclear translocation, laser cytometry, 2 h
# Sequence of Glucocorticoid receptor (Homo sapiens) (P04150 whole entry, looked up, the tested form may be a part): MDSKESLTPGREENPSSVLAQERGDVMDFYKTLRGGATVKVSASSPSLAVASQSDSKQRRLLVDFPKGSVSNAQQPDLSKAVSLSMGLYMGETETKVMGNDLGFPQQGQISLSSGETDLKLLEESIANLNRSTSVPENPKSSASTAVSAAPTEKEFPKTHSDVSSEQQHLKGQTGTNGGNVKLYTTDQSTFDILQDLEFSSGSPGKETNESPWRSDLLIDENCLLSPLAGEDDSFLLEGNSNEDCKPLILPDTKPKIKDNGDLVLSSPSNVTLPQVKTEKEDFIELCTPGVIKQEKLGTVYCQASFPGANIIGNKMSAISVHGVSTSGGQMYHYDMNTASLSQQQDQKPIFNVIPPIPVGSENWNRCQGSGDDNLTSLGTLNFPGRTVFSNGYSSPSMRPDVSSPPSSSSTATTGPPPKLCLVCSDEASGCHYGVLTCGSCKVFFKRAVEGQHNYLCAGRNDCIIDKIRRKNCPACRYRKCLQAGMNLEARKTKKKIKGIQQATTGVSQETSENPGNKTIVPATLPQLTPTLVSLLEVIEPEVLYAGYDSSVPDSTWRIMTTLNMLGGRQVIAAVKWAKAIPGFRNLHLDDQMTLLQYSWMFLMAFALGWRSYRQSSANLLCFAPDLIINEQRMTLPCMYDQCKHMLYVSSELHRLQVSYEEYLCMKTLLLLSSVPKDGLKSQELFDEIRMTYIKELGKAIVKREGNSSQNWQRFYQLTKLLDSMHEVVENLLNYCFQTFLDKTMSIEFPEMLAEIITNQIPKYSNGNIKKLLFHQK
# [4] = molecular target: Glucocorticoid receptor (Homo sapiens) (UniProt P04150); assay: GR-EFC Redistribution (AID 451; calls by dose curve; also: potency is read from the fitted curve at half-maximal effect); conditions: CHO-K1 GR-EFC translocation, beta-gal luminescence, 2 h
# In short: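 CHO-K1 cells expressing nuclear EA and GR-ED fragments of b-gal; compounds titrated up to 46 uM final, 2 h at 37 C. GR nuclear translocation read as complemented b-gal luminescence after 1 h RT detection.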
# [5] = molecular target: Mitogen-activated protein kinase 10 (Mus musculus) (UniProt Q61831); assay: JNK3 AlphaScreen Assay (AID 530; active = well fitted curve in either direction with a large enough effect, not every such curve was filed as active;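 also: kinase came from lysate of stimulated human HepG2 cells; signal reports phosphorylation of biotinylated GST-cJun 1-79 at Ser73 with 10 µM ATP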)
# In short: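 Pre-activated (IL-1β/TNFα) JNK3 in HepG2 lysates phosphorylates biotin-GST-cJun(1-79), 10 uM ATP; anti-phospho-cJun(Ser73) AlphaScreen read at room temperature, pH 7.6 Tris buffer. Compounds pre-incubated 15 min as titrations.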
# [6] = molecular target: 3',5'-cyclic-AMP phosphodiesterase 4B (Homo sapiens) (UniProt Q07343); assay: qHTS Assay for Inhibitors of PDE-IV (AID 607; active = well fitted activation curve with a large enough effect in the main read-out, with a control signal flat, not every such curve was filed as active)
# Sequence of 3',5'-cyclic-AMP phosphodiesterase 4B (Homo sapiens) (Q07343 whole entry, looked up): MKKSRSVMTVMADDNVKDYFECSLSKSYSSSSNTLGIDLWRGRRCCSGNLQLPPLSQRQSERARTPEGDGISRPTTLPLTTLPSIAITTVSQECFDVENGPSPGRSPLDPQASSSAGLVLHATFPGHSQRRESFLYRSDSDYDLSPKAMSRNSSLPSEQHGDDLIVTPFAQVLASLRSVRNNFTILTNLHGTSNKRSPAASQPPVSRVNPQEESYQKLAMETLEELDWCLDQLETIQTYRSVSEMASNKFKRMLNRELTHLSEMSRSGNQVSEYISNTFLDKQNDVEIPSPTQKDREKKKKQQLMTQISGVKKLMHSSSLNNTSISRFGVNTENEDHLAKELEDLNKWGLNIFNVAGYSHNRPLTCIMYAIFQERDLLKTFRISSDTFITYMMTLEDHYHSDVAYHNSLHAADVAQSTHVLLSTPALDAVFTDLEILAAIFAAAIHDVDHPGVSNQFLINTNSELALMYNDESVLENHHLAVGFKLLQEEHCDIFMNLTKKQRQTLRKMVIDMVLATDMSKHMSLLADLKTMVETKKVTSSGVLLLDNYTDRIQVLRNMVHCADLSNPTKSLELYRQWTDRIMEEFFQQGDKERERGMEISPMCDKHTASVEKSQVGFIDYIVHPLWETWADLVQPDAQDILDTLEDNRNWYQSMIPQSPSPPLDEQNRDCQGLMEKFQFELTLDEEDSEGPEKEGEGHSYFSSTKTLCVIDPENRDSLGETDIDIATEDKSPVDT
# In short: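 ACTOne HEK293 cells carry a modified cAMP-gated CNG channel and express endogenous PDE4; plated 1000 cells/well, compounds up to 22.9 uM final. Membrane-potential dye fluorescence (ex 535/em 590) was read; parental cells received 10 uM forskolin + 100 uM RO 20-1724.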
# [7] = molecular target: Guanine nucleotide-binding protein G(i) subunit alpha-1 (Homo sapiens) (UniProt P63096); assay: qHTS Assay for Inhibitors of RGS12 GoLoco Motif Activity (Green Fluorophore) (AID 879);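 also: negative values mean loss of peptide binding seen as reduced polarization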
# In short: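 Fluorescence polarization assay: 50 nM Gαi1 with 10 nM FITC-labeled RGS12 GoLoco peptide in 10 mM Tris pH 7.5, 150 mM NaCl, 0.1 mM GDP, 0.05% NP40, 10 min at room temperature with compound.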
# [8] = molecular target: Cytochrome P450 2C9 (Homo sapiens) (UniProt P11712); assay: qHTS Assay for Inhibitors and Substrates of Cytochrome P450 2C9 (AID 883); also: potency is read from the fitted curve at half-maximal effect; nearly all actives have a fitted effect of over 60% in size
# Sequence of Cytochrome P450 2C9 (Homo sapiens) (P11712 whole entry, looked up): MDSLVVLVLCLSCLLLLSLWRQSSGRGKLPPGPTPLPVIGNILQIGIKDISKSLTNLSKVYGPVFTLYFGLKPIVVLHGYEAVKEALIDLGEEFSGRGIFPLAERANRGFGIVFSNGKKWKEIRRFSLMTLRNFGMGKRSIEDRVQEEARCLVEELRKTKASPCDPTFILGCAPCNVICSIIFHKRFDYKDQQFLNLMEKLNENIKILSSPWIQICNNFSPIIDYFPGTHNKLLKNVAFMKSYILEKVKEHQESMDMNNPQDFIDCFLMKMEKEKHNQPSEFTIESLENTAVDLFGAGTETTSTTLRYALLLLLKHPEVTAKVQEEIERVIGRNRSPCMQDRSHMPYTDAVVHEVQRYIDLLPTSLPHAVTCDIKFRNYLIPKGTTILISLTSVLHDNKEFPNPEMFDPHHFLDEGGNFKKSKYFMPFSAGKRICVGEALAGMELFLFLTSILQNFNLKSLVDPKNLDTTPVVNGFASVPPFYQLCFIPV
# In short: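 Signal: luciferase luminescence reporting luciferin produced by CYP2C9. Conditions: 10nM enzyme, Luciferin-H 100uM at KM, 25mM KPO4, 37C, 60 min NADPH-driven reaction. Reference: 57uM sulphaphenazole as 100% inhibition.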
# [9] = molecular target: Cytochrome P450 3A4 (Homo sapiens) (UniProt P08684); assay: qHTS Assay for Inhibitors and Substrates of Cytochrome P450 3A4 (AID 884); also: potency is read from the fitted curve at half-maximal effect; nearly all actives have a fitted effect of over 50% in size
# Sequence of Cytochrome P450 3A4 (Homo sapiens) (P08684 whole entry, looked up): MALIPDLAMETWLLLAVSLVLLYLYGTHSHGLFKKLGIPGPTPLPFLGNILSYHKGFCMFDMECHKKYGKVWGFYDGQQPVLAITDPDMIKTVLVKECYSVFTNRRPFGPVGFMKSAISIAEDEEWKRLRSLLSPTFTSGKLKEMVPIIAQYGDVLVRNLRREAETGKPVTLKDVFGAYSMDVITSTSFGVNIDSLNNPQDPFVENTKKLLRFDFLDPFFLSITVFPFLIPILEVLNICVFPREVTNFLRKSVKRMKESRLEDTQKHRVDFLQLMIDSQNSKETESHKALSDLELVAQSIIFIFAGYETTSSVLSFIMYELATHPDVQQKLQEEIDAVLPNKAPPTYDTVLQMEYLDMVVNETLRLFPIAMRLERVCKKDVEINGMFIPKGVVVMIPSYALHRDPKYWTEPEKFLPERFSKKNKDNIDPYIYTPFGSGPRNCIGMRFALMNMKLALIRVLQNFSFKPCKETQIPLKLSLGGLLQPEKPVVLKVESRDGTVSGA
# In short: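 20 nM human CYP3A4 with 25 uM Luciferin-PPXE (at KM) in 200 mM KPO4, preincubated 10 min with compound; NADPH regeneration started a 60 min RT reaction. Luciferin detected by luminescence, normalized to 57 uM ketoconazole as full inhibition.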
# [10] = molecular target: Cytochrome P450 3A4 (Homo sapiens) (UniProt P08684); assay: qHTS Assay for Activators of Cytochrome P450 3A4 (AID 885); also: nearly all actives have a fitted effect of over 65% in size
# In short: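 20nM CYP3A4 + 25uM Luciferin-PPXE (=KM), 200mM KPO4; cpd 10 min RT; NADPH regen, 60 min RT; stop w/ detection buffer, 20 min; luminescence. Normalized to 57 uM ketoconazole.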
# [11] = molecular target: Muscarinic acetylcholine receptor M1 (Rattus norvegicus) (UniProt P08482); assay: qHTS Assay for Antagonists of Acetylcholine Muscarinic M1 Receptor: Kinetic Measurement of Intracellular Calcium Response (AID 943); also: nearly all actives have a fitted effect of over 75% in size
# Sequence of Muscarinic acetylcholine receptor M1 (Rattus norvegicus) (P08482 whole entry, looked up): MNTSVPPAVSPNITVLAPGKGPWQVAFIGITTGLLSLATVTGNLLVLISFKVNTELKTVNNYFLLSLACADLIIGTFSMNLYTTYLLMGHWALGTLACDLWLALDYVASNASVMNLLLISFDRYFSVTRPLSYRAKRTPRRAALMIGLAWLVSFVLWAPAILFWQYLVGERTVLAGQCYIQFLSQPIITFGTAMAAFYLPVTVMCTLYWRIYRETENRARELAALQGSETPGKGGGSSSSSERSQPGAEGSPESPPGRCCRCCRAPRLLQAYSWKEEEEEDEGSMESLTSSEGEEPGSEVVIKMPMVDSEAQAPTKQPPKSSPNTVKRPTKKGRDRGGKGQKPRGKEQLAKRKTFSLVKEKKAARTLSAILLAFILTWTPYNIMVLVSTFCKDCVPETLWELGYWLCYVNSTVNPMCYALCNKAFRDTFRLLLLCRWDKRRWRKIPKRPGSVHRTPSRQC
# In short: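 CHO cells expressing rat M1 receptor, Fluo-4 loaded, preincubated 10 min with compound, then stimulated with EC80 carbachol (100 nM final). Kinetic calcium fluorescence over 4 min; response taken as peak over basal signal.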
# [12] = molecular target: Pyruvate kinase (Leishmania mexicana) (UniProt Q27686); assay: qHTS Validation Assay for Inhibitors of Leishmania Mexicana Pyruvate Kinase (AID 945)
# Sequence of Pyruvate kinase (Leishmania mexicana) (Q27686 2-499 E452W): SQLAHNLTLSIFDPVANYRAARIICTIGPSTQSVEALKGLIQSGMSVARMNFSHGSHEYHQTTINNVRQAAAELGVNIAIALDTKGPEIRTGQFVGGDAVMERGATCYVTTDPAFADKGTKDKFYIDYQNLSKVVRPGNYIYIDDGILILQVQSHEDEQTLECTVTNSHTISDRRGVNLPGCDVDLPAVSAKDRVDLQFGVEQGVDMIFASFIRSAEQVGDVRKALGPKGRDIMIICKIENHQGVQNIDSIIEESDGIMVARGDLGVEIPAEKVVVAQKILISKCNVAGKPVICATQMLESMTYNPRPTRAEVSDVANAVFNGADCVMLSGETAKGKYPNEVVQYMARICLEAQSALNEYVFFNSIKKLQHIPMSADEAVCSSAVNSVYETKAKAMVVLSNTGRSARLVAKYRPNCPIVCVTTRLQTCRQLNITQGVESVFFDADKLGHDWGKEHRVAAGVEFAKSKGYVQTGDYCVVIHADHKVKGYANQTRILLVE
# In short: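 An endpoint luciferase assay: 0.2 nM LmPYK E451W turns over 0.5 mM PEP with 0.1 mM ADP for 1 h at room temperature, pH 7.2, before PKLight addition. Values are normalized to DMSO-only wells.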
# [13] = molecular target: Pyruvate kinase PKM (Homo sapiens) (UniProt P14618); assay: qHTS Assay for Activators of Human Muscle Pyruvate Kinase (AID 954; active = well fitted curve in the direction sought with a large enough effect, not every such curve was filed as active)
# Sequence of Pyruvate kinase PKM (Homo sapiens) (P14618 whole entry, looked up): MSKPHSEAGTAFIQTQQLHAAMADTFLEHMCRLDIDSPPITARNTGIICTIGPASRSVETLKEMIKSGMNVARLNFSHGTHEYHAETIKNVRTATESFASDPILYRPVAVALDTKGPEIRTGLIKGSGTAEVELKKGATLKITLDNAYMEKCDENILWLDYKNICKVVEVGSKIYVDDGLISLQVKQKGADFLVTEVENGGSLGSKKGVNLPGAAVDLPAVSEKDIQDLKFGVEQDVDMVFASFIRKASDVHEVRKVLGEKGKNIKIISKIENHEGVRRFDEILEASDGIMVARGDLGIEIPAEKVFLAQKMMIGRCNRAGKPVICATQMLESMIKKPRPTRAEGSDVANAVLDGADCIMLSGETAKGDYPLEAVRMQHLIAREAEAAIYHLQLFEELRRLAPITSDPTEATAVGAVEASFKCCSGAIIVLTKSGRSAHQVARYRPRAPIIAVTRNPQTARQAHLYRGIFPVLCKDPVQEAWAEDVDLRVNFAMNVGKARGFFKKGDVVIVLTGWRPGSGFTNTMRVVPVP
# In short: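 Luminescence from a luciferase ATP-detection/stop reagent reported PKM2 activity. Reactions contained 0.1 nM purified human enzyme, 0.5 mM PEP, 0.1 mM ADP and 7 mM MgCl2 at pH 7.2, run 1 h at RT.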
# [14] = molecular target: Alpha-galactosidase A (Homo sapiens) (UniProt P06280); assay: Counterscreen for Glucocerebrosidase Inhibitors: qHTS Assay for Human alpha-Galactosidase at pH 4.5 (AID 992)
# Sequence of Alpha-galactosidase A (Homo sapiens) (P06280 whole entry, looked up): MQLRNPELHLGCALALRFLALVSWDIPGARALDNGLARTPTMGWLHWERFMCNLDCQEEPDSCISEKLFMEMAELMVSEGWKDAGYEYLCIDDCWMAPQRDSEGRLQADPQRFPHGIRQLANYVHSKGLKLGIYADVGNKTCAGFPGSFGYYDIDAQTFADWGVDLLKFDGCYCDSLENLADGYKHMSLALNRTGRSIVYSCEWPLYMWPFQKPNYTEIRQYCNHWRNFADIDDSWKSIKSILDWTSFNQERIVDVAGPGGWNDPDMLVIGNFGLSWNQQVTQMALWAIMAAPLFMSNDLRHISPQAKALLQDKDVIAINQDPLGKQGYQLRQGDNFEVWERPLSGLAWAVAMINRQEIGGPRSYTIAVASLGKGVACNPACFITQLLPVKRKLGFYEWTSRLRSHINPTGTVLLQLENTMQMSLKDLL
# In short: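 Enzyme at 2 nM final was combined with compound (0.7 nM to 77 uM) and 80 uM 4-methylumbelliferyl alpha-D-galactopyranoside in 50 mM citric acid, 0.005% Tween-20, pH 4.5. After 20 min at room temperature, fluorescence was read (Ex 365/Em 440 nm); AC50 came from Hill fits.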
# [15] = molecular target: alpha-glucosidase (Oryza sativa, rice) (UniProt Q653V4); assay: Counterscreen for Glucocerebrosidase Inhibitors: qHTS Assay for Rice alpha-Glucosidase at pH 5.0 (AID 997)
# In short: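 Rice alpha-glucosidase (4 nM final) with 400 uM 4-methylumbelliferyl-alpha-D-glucopyranoside in citrate buffer pH 5.0, 20 min at room temperature, stopped at pH 10; fluorescence 365/440 nm, compounds 0.7 nM–77 uM, AC50 from Hill fits.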
# [16] = Validation of Assay for Modulators of Lamin A Splicing (AID 1459; active = well fitted curve in the direction sought with a large enough effect in the signal ratio; the % refers to the signal ratio;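 also: cells exposed to compound for two days before reading; ratio rise marks activators and ratio drop marks inhibitors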)
# In short: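 S3 HeLa stably expressing lamin A-EGFP splicing minigene and DsRed2, 600 cells/well in Opti-MEM with 2% FBS, treated 48 h at 37C; laser-scanning cytometry gives GFP/RFP total intensity ratio; ancitabine positive control, 0.5% DMSO vehicle.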
# [17] = molecular target: DNA repair nuclease/redox regulator APEX1 (Homo sapiens) (UniProt P27695); assay: qHTS Validation Assay for Inhibitors of the Human Apurinic/apyrimidinic Endonuclease 1 (APE1) (AID 1705;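 also: TAMRA fluorescence gain over two minutes as APE1 cuts a quenched THF abasic duplex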)
# In short: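 Fluorogenic double-stranded THF abasic-site substrate (5'-TAMRA/3'-BHQ-2), 50 nM final. Enzyme preincubated with compound 15 min at room temperature, then substrate added. Kinetic fluorescence (ex 525/em 598 nm) read three times at 60 s intervals; activity taken as third-minus-first read difference.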
# [18] = Counterscreen for APE1 Inhibitors: Fluorescent Dye Displacement Validation Assay (AID 1707)
# In short: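 Thiazole Orange displacement from dsDNA: 250 nM ThO with 50 nM TAMRA-labelled abasic-site (tetrahydrofuran) duplex in 50 mM Tris-HCl pH7.5, 50mM NaCl, 2 mM MgCl2, 0.01% Tween-20. Loss of endpoint fluorescence (ex 480 nm, em 540 nm) flags DNA binders.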
# [19] = molecular target: Endonuclease 4 (Escherichia coli (strain K12)) (UniProt P0A6C1); assay: Counterscreen for APE1 Inhibitors: qHTS Validation Assay for Inhibitors of Endonuclease IV (AID 1708)
# In short: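 E. coli EndoIV at 2 nM final, preincubated 15 min at room temperature with compound, then 50 nM TAMRA/BHQ-2 THF abasic-site duplex added. Buffer: 50 mM Tris-HCl pH 7.5, 50 mM NaCl, 2 mM MgCl2, 1 mM DTT, 0.01% Tween-20. Kinetic fluorescence increase, third minus first read.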
# [20] = qHTS for differential inhibitors of proliferation of Plasmodium falciparum line 7G8 (AID 1815);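 also: potency is read from the fitted curve at half-maximal effect; parasite growth measured after three days of incubation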
# [21] = qHTS for differential inhibitors of proliferation of Plasmodium falciparum line GB4 (AID 1816); conditions: Potency: Plasmodium falciparum GB4 proliferation inhibition;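 also: potency is read from the fitted curve at half-maximal effect; parasite growth measured after 72 h incubation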
# [22] = qHTS for differential inhibitors of proliferation of Plasmodium falciparum line 3D7 (AID 1876); also: potency is read from the fitted curve at half-maximal effect
# [23] = qHTS for differential inhibitors of proliferation of Plasmodium falciparum line D10 (AID 1877);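 also: potency is read from the fitted curve at half-maximal effect; parasites grown with compound for 72 h before DNA staining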
compound,measurement,setting,value
COc1cc2c(cc1C(F)(F)F)N(C(=O)Nc1cc(F)cc(-c3cccnc3)c1)CC2,Potency,[1],794 nM (active) and 316 nM (active)
same,"activity change, negative = inhibition",[2],-8.89%
same,Potency,[3],> 46000 nM
same,Potency,[4],> 46000 nM
same,Potency,[5],inactive
same,Potency,[6],inactive
same,outcome,[7],inactive
same,Potency,[8],10 µM (active) and 794 nM (active)
same,Potency,[9],2510 nM (active)
same,Potency,[10],inactive
same,Potency,[11],inactive
same,Potency,[12],inactive
same,outcome,[13],inactive
same,outcome,[14],inactive
same,outcome,[15],inactive
same,outcome,[16],inactive
same,Potency,[17],inactive
same,Potency,[18],inactive
same,Potency,[19],inactive
same,Potency,[20],2000 nM (active)
same,Potency,[21],2240 nM (active)
same,Potency,[22],1580 nM (active)
same,Potency,[23],2240 nM (active)
